In PubChem BioAssay:

assay: blood-stage malaria parasite viability loss – strain 3D7, DAPI fluorescence, 100 nL, primary screen (AID 1184);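 note: parasites grown inside human red blood cells in medium with human serum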; conditions: P. falciparum 3D7 growth, 3 d, higher = more signal

In order of falling z-score:
1. CCOC(=O)NN=C1C[C@@H](O)[C@@H](O)[C@@H]2[C@@H]3C(=O)N(C[C@@H]4CCCO4)C(=O)[C@@H]3CC[C@@H]12  0.839
2. CC(=O)OC[C@H]1O[C@H](CCON=C(C)CCC(=O)OC[C@H]2O[C@H](C#Cc3ccccc3)C=C[C@@H]2Oc2ccc(C)cc2)C=C[C@@H]1OC(C)=O  0.724
3. C=CC[C@@H]1C=C[C@H](ON=Cc2ccc(C(=O)N3[C@H](c4ccc(C)cc4)[C@@H](C)CC[C@H]3C(=O)OC)cc2)[C@@H](CO)O1  0.495
4. O=C1[C@H]2[C@H]3[C@H](O)[C@H](O)CC(=NO[C@@H]4O[C@H](CO)[C@@H](O)[C@H](O)[C@H]4O)[C@@H]3CC[C@H]2C(=O)N1Cc1ccccc1  -0.165
5. CC(=O)OC[C@H]1O[C@H](CCON=C[C@@H](C)[C@H](OCc2ccccc2)C(C)C)C=C[C@@H]1OC(C)=O  -0.219
6. C[C@@H]1CC[C@H]2C(=O)O[C@H](COc3ccc(C(C)(C)C)cc3)CN2[C@H]1c1ccc(Br)cc1  -0.407
7. C[C@@H](c1ccccc1)N1C(=O)[C@H]2[C@H]3[C@H](O)[C@H](O)CC(=NNC(=O)OCc4ccccc4)[C@H]3CC[C@H]2C1=O  -0.547
8. O=C1[C@H]2[C@H]3[C@H](O)[C@H](O)CC(=NOC[C@@H](O)COCc4ccco4)[C@@H]3CC[C@H]2C(=O)N1c1ccc(F)cc1F  -0.561
9. O=C1C[C@@H](O)[C@@H](O)[C@@H]2[C@@H]3C(=O)N(c4cccc(Oc5ccccc5)c4)C(=O)[C@@H]3CC[C@@H]12  -0.61
10. CC(=O)OC[C@H]1O[C@H](CCON=C(C)CCN2CCc3nc(-c4ccccc4)c(-c4ccccc4)cc3C2)C=C[C@@H]1OC(C)=O  -0.697
11. CC(CCN1CCc2nc(-c3ccccc3)c(-c3ccccc3)cc2C1)=NOC[C@@H](C)[C@H](OCc1ccccc1)C(C)C  -0.784
12. C#C[C@@H](CC)O[Si](C#Cc1ccc(Oc2ccccc2)cc1)(C(C)C)C(C)C  -0.968
13. COc1cccc([C@H]2Oc3ccc(OC)cc3C(=NOC(C)CN3CCCc4nc(C)c(C)cc43)[C@@H]2O)c1 (stereo partly drawn)  -1.06
14. O=C1[C@H]2[C@H]3[C@H](O)[C@H](O)CC(=NOCc4ccccc4)[C@H]3CC[C@H]2C(=O)N1c1ccc(F)cc1F  -1.08
15. COC(=O)CC=C[C@@H](C)[C@@H](C=NO[C@@H](C)c1cc(-c2c(C)cc(C)cc2C)no1)OC  -1.12
16. O=C1[C@H]2[C@H]3[C@H](O)[C@H](O)CC(=NO[C@@H]4O[C@H](CO)[C@@H](O)[C@H](O)[C@H]4O)[C@H]3CC[C@H]2C(=O)N1Cc1ccccc1  -1.19
17. C=C(CCCC)C(=O)CC[C@@H](OC(C)=O)c1cccc(OCCO)c1  -1.47
18. CC(C)=CCCC(C)=CCON=C1[C@H]2CCn3c(=O)n(C)c(=O)n3[C@H]2[C@H](O)[C@@H]2O[C@H]12  -1.55
19. COC(=O)[C@H](C)NC(=O)CCC1CC(OC(=O)NCc2cccc3ccccc23)CC2(CCCC(COC(=O)NCCc3ccc(Cl)cc3)O2)O1 (stereo partly drawn)  -1.79
20. COC(=O)[C@H](C)NC(=O)CCC1CC(OC(=O)NCc2ccc3c(c2)OCO3)CC2(CCCC(COC(=O)NCCOc3ccccc3)O2)O1 (stereo partly drawn)  -1.79
21. CCOC(=O)[C@H](CC(C)C)NC(=O)CCC1CC(OC(=O)NCc2cccc3ccccc23)CC2(CCCC(COC(=O)NCCc3ccccc3OC)O2)O1 (stereo partly drawn)  -1.83
22. CCOC(=O)[C@H](Cc1ccccc1)NC(=O)CCC1CC(OC(=O)NCc2ccc3c(c2)OCO3)CC2(CCCC(COC(=O)NCc3cccc(C(F)(F)F)c3)O2)O1 (stereo partly drawn)  -2.01
23. C=CC[C@]1(C(=O)NCc2ccccc2)N=C(c2ccc(OCCCO)cc2)O[C@H]1c1ccccc1  -2.05
